Rows were chosen to be rich in hits. Some 19% of all compounds tested hit in one or more screens of this group.
TDP1 cell noCPT – qHTS for Inhibitors of human tyrosyl-DNA phosphodiesterase 1 (TDP1): qHTS in cells in absence of CPT. DT40 Tdp1-/- hTDP1 cells, no CPT, ATP luminescence, 48 h. Potency, µM (series often up to 46.2 µM), hits mostly inhibitors. actives 15% (n = 420,000); note: nearly all actives have a fitted effect of over 55% in size
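Growth of hTDP1-complemented DT40 Tdp1-knockout cells is measured by ATP luminescence after at least 48 hr compound exposure at 37 °C, with DMSO substituting for the 20 nM CPT used in the parallel screen.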
HT1080NT lethal – kills 2HG-producing HT-1080-NT fibrosarcoma cells | HT-1080-NT fibrosarcoma viability, CellTiter-Glo ATP luminescence, 48 h | Potency, µM (titrated, usually from 46.1 µM), hits mostly cytotoxic | actives 1.6% (n = 360,000) | AID 686970;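 note: NT is the 2HG producing partner of a matched IDH1 knockdown line; nearly all actives have a fitted effect of over 55% in size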
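Viability of the 2HG-overproducing fibrosarcoma line after 48 hours of compound exposure at 37 degrees C was determined by luminescence with CellTiter-Glo, and concentration-effect curves were then fitted and categorized.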
TDP1 cell CPT – DT40-hTDP1 cell growth loss with CPT; Potency, µM (highest dose often 46.2 µM), usual class: inhibitors; actives 12% (n = 420,000); chicken DT40 Tdp1-/-;hTDP1 cells + 20 nM CPT, ATP luminescence, 48 h; AID 686979; note: nearly all actives have a fitted effect of over 55% in size
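Chicken DT40 Tdp1-/- cells stably complemented with human TDP1 were seeded at 400 cells/well in medium containing 20 nM camptothecin, exposed to pin-transferred compounds, and grown at 37 °C for at least 48 hr. Viability was read as ATP luminescence.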
KB-V1 cytotox – KB-V1 MDR subline cytotoxicity; KB-V1 MDR cells viability, CellTiter-Glo, 72 h; Potency, µM (titrated, usually from 46.1 µM), usual class: cytotoxic; actives 3.4% (n = 400,000); AID 1347076; note: nearly all actives have a fitted effect of over 60% in size
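In this primary screen, KB-V1 cells overexpressing P-gp are incubated with library compounds (lowest to highest concentration) for 72 h at 37 degrees C before a luminescent ATP viability read.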
KB-3-1 cytotox – kills parental KB-3-1 adenocarcinoma cells; KB-3-1 viability, CellTiter-Glo ATP luminescence, 72 h; Potency, µM (top dose mostly 46.1 µM), most hits filed as cytotoxic; actives 1.4% (n = 400,000); note: nearly all actives have a fitted effect of over 60% in size
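Here the drug-naive KB-3-1 line serves as comparator for MDR sub-line selectivity; cells received compound titrations, 72 h at 37 °C, then CellTiter-Glo readout.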
HT1080 IDH1KD tx – HT-1080 IDH1 knockdown cell toxicity (counter line) | HT-1080 IDH1 knockdown viability, ATP luminescence, 48 h | Potency, µM (titrated, usually from 46.1 µM), actives largely listed as cytotoxic | actives 2% (n = 360,000) | AID 686971
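Using the IDH1-knockdown HT-1080 line run in the same batch and compound series as the NT line, viability after 48 h at 37 °C was determined by CellTiter-Glo luminescence and expressed as % activity.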
Hits are given with their value; . = inactive; ? = inconclusive; / = not tested or not shown; [ ] = dose if it differs, or a comment. Calls come from the whole dose curve; as a rule, active = well fitted curve in the direction sought with a large enough effect; inconclusive = small, poorly fitted or top-dose-only effect, or another doubt; inactive = no such curve, though single readings can be large; an effect the other way counts as inactive or inconclusive.

SMILES	TDP1 cell noCPT	HT1080NT lethal	TDP1 cell CPT	KB-V1 cytotox	KB-3-1 cytotox	HT1080 IDH1KD tx
Cc1ccc(-c2csc(=Nc3ccccc3)n2Cc2ccc3c(c2)OCO3)cc1	9.2µM	/	14.6µM	.	.	/
O=C(CCS(=O)(=O)c1ccccc1)Nc1nccs1	?	?	?	.	.	.
COc1ccc(NC(=O)CCS(=O)(=O)c2cc3c4c(c2)CCN4C(=O)CC3)c(OC)c1	.	/	.	.	.	/
N#C/C(=C(/O)CCl)c1nc2c(s1)CCc1ccccc1-2	13µM	?	12µM	15µM	4.1µM	?
COc1cccc(C(=O)N2CCCC(c3nc(SCCN4CCOCC4)ncc3C)C2)c1 (stereo not drawn)	16µM	/	?	/	/	/
CC(C)=NNc1ncnc2nc[nH]c12	14.6µM	.	20.6µM	7.31µM	?	?
COc1ccc(-c2cc3nc(C)c(CCC(=O)NC4CCCCC4)c(C)n3n2)c(OC)c1	?	/	?	.	.	/
C[C@H](NC(=O)CNC(=O)[C@@H](NC(=O)[C@H](Cc1ccccc1)NC(=O)CNC(=O)CNC(=O)[C@@H](N)Cc1ccccc1)[C@@H](C)O)C(=O)N[C@@H](CCCN=C(N)N)C(=O)N[C@@H](CCCCN)C(=O)N[C@@H](CO)C(=O)N[C@@H](C)C(=O)N[C@@H](CCCN=C(N)N)C(=O)N[C@H](CN)CCCCN	.[4.12 µM]	/	.[4.12 µM]	/	/	/
CN(CC(=O)Nc1cccc(F)c1)CC(=O)Nc1ccccc1[N+](=O)[O-]	12µM	.	23µM	?	.	.
O=C(N/C(=C\c1ccccc1)C(=O)N1CCCCC1)c1ccc(Br)o1	?	.	?	.	.	.
COCCCn1c(SCc2cccc(Cl)c2)nc2c(sc3ccccc32)c1=O	?	/	.	.	.	/
Cc1ccc(NC(=O)c2nc(S(=O)(=O)Cc3ccc(F)cc3)ncc2Cl)cc1C	2.31µM	/	3.66µM	/	/	/
COC(=O)c1cc2sc(C)cc2n1CC(=O)Nc1ccc(C)c(C)c1	?	/	?	.	.	/
Clc1cccc(CSc2nnc(-c3ccccn3)n2Cc2ccco2)c1	16µM	.	16µM	10µM	?	.
C=CCn1c(C)cc(C(=O)CN2NS(=O)(=O)c3ccccc3C2=O)c1C	3.7µM	16µM	4.6µM	?	?	18µM
CN(C)c1ccc(NC(=O)c2cccc(C(=O)Nc3ccc(N(C)C)cc3)n2)cc1	6.5µM	.	9.2µM	.	?	.
OCCC1CN(Cc2nc3ccccc3s2)CCN1C1CCCC1 (stereo not drawn)	.	.	.	.	?	.
O=C(Nc1ccc(Br)c2ccccc12)c1ccc2ccccc2c1O	8.2µM	?	8.2µM	.	.	?
CCOC(=O)c1ccc(NC(=O)NCCc2ccccc2OC)cc1	15µM	.	?	.	.	.
CCc1ccc(-c2nc(C(N)=O)c3[nH]c(=O)n(-c4ccccc4OC)c3n2)cc1	2.6µM	?	2.3µM	.	.	?
COc1ccc(N(CC(=O)NCCOc2ccccc2)S(=O)(=O)c2ccc(C)cc2)cc1	21µM	.	?	?	.	.
Cc1nn(-c2ccccc2)c(C)c1C(=O)OCC(=O)c1c(N)n(CC(C)C)c(=O)n(C)c1=O	18µM	.	21µM	.	?	.
Cc1cc(C(=O)COC(=O)COc2ccccc2C#N)c(C)n1CC1CCCO1 (stereo not drawn)	.	.	.	?	.	.
Cc1cc(OC(C)C(=O)Nc2ccccc2C(=O)N2CCCC2)ccc1Cl (stereo not drawn)	?	.	?	.	.	.
COc1ccc(S(=O)(=O)NCc2ccncc2)cc1NC(=O)c1ccccc1	16µM	?	21µM	.	.	.
Cc1cnc(NC(=O)CC(C)c2ccccc2)s1 (stereo not drawn)	5.2µM	?	6.5µM	?	21µM	?
Cc1cccc(-c2cc(NC(=O)COc3ccccc3F)n(-c3ccccc3)n2)c1	?	/	?	.	.	/
COc1ccc(N2C(=O)c3ccccc3NC(=O)C2C(=O)Nc2ccc(N3CCOCC3)cc2)cc1 (stereo not drawn)	?	.	?	.	.	.
Fc1cccc(CSc2ccc3nnc(-c4cccnc4)n3n2)c1	16µM	.	?	?	.	.

From PubChem
